Screening data deposited in PubChem BioAssay by National Center for Advancing Translational Sciences (NCATS).
HEK cytotox – cytotoxic compounds in HEK 293 cells; HEK 293 viability, ATP luminescence (CellTiter-Glo), 48-72 h; AID 1345083; Potency, µM (highest dose often 115 µM), without a hit: top-dose activity change, negative = cytotoxicity, usual class: inhibitors; 94,000 tested, 6.6% active; note: % is set by controls: 0 for no effect and ±100 for the full control effect; nearly all actives have a fitted effect of over 60% in size
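CellTiter-Glo luminescence (cellular ATP) was read after 48 or 72 hr of compound exposure at 37 degree Celsius. Cells were HEK 293 plated at 250 cells/well.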
SNCA expr inhib – SNCA gene expression inhibition | HEK-293 SNCA-luciferase knock-in, luminescence, 24 h | Potency, µM (titrated, usually from 57.2 µM), for inactives: top-dose activity change, negative = inhibition, most hits filed as inhibitors | 140,000 tested, 0.17% active;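 note: plate controls were DMSO cells for no effect and cell-free wells for full effect; nearly all actives have a fitted effect of over 45% in size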
NIH3T3 tox – kills NIH 3T3 cells; NIH 3T3 viability, CellTiter-Glo ATP luminescence, 48-72 h; AID 1345082; Potency, µM (series often up to 96.7 µM), for inactives: top-dose activity change, negative = cytotoxicity, actives largely listed as inhibitors; 94,000 tested, 4.3% active; note: % is set by controls: 0 for no effect and ±100 for the full control effect; nearly all actives have a fitted effect of over 55% in size
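Cytotoxicity was measured by CellTiter-Glo ATP luminescence after 48 or 72 h compound exposure at 37 °C. Mouse NIH 3T3 fibroblasts were seeded at 400 cells/well and dosed by 23 nL pin transfer.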
Luciferase inh – inhibitors of firefly (Photinus pyralis) luciferase. P08659. Potency, µM (top dose mostly 115 µM), usual class: inhibitors. purified P. pyralis luciferase, luminescence, biochemical. 76,000 tested, 2.5% active; note: % is set by controls: 0 for no effect and ±100 for the full control effect; nearly all actives have a fitted effect of over 65% in size
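FLuc 10nM, D-luciferin 10uM, ATP 10uM, Mg acetate 10mM, Tris acetate pH 7.5, Tween/BSA; cpd qHTS; enzyme added last; CCD luminescence.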
SNCA viab count – reduces viability of HEK-293 SNCA reporter cells; HEK-293-SNCA-luc viability, GF-AFC fluorescence, 24 h; Potency, µM (highest dose often 57.1 µM), for the others: at the top dose activity change, negative = cytotoxicity, most hits filed as cytotoxic; 150,000 tested, 0.12% active; AID 1671193;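 note: 0% = DMSO-treated cells and -100% = medium-only wells without cells; nearly all actives have a fitted effect of over 30% in size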
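HEK-293-SNCA-luc cells (1500/well) plated 24 h, then exposed 24 h to a dilution series; GF-AFC added 30 min at 37C, fluorescence 405/540 nm; normalised to medium-only and DMSO wells, Hill fit.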
NPR1 antag – antagonists of human natriuretic peptide receptor Npr1 | HEK293 hNpr1 GloSensor cGMP, ANP-stimulated luminescence | Potency, µM (highest dose often 46.3 µM), inactives show at the highest dose activity change, negative = inhibition, hits mostly inhibitors | 76,000 tested, 1.6% active | AID 1347048; calls by dose curve; note: % is set by controls: 0 for no effect and ±100 for the full control effect; nearly all actives have a fitted effect of over 60% in size
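HEK293 cells stably expressing human Npr1 and cGMP GloSensor pGS-40F, loaded 2 h with 2% GloSensor reagent, given compound 30 min at room temperature. Luminescence read before and 20 min after 0.1 nM hNppA.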
NPR1 antag cnf – confirmation of human Npr1 natriuretic peptide receptor antagonists; Potency, µM (titrated, usually from 57.6 µM), for inactives: at the top dose activity change, negative = inhibition, actives largely listed as inhibitors; 1,400 tested, 76% active; shares compounds with NPR1 antag; HEK293 hNpr1 cGMP GloSensor luminescence, ANP-stimulated; AID 1347044; calls by dose curve; note: nearly all actives have a fitted effect of over 70% in size
NPR2 antag – antagonizes human Npr2, subtype selectivity check | AID 1347046 | shares compounds with NPR1 antag | Potency, µM (highest dose often 57.6 µM), for inactives: at the highest dose activity change, negative = inhibition, hits mostly inhibitors | HEK293 hNpr2 GloSensor cGMP luminescence, CNP-stimulated | 1,400 tested, 67% active; calls by dose curve; note: nearly all actives have a fitted effect of over 70% in size
Target sequence (P20594 whole entry, looked up): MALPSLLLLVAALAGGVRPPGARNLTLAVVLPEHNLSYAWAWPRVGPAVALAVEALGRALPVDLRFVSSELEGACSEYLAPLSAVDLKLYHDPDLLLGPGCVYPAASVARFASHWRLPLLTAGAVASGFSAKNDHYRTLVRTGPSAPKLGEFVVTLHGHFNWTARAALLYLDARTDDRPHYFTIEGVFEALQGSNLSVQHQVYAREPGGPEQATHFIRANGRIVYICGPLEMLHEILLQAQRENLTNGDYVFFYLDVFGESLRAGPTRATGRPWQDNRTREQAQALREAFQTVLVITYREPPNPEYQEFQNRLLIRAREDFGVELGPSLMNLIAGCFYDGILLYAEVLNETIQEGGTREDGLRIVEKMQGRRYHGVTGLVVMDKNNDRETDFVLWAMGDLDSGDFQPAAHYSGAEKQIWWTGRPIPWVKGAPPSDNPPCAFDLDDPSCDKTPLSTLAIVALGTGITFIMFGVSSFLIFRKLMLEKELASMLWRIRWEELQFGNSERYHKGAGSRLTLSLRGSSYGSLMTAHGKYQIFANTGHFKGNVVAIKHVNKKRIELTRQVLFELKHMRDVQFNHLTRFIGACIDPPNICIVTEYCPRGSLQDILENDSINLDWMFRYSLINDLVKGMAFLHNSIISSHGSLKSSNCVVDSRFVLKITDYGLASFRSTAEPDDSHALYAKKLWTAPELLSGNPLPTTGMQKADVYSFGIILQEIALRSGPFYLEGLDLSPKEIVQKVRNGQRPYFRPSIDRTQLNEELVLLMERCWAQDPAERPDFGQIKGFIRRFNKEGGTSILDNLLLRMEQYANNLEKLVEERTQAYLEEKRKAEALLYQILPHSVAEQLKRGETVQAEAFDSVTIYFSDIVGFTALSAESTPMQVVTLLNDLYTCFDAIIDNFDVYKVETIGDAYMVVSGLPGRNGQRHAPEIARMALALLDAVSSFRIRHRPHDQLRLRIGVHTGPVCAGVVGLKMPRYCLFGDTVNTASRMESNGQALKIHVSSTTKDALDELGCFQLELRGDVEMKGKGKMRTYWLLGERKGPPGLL
FLuc counter – inhibits firefly luciferase, false Npr1 antagonist flag | shares compounds with NPR1 antag | purified FLuc enzyme, luminescence, Km substrate | Potency, µM (highest dose often 57.6 µM), for the others: at the top dose activity change, negative = inhibition, actives largely listed as inhibitors | 1,400 tested, 0.7% active | AID 1347047; note: 0% is about no effect
GloSensor ctrl – counter-screen for Npr1 antagonists: GloSensor control cell line; shares compounds with NPR1 antag; HEK293 GloSensor cGMP, SNP-stimulated, luminescence; Potency, µM (series often up to 57.6 µM), for the others: top-dose activity change, negative = inhibition, actives largely listed as inhibitors; 1,400 tested, 69% active; calls by dose curve; note: % is set by controls: 0 for no effect and ±100 for the full control effect; nearly all actives have a fitted effect of over 70% in size
The depositor's hits bear a star; i = inactive; ? = inconclusive; . = no result given; [ ] = another dose, or the depositor's remark. Most compounds without a hit are left out; they make up all but 7.4% or so of the library. Unless noted, calls come from the whole dose curve; as a rule, active = well fitted curve in the direction sought with a large enough effect; inconclusive = small, poorly fitted or top-dose-only effect, or another doubt; inactive = no such curve, though single readings can be large; an effect the other way counts as inactive or inconclusive. Potency is the fitted concentration of half-maximal effect.

SMILES	HEK cytotox	SNCA expr inhib	NIH3T3 tox	Luciferase inh	SNCA viab count	NPR1 antag	NPR1 antag cnf	NPR2 antag	FLuc counter	GloSensor ctrl
Cc1ccc(C2Cn3nnc(C(=O)N4CCN(C(=O)Cc5cccc(F)c5)CC4)c3CO2)cc1 (stereo not given)	?	?	3%	i	-15%	11µM*	22µM*	22µM*	1%	22µM*
Cn1cnc2cc(-c3ccc(F)cc3)cc(C(=O)NCCCn3ccnc3)c21	-41%[172 µM]	-11%[87.6 µM]	?	i	0%[87.6 µM]	-2%[70.6 µM]	.	.	.	.
O=C(C1COc2ccccc2O1)N1CCN(c2cc(-c3ccc(Cl)cc3)[nH]n2)CC1 (stereo not given)	45µM*	-12%	?	i	-28%	?	15µM*	22µM*	2%	14µM*
Cc1cccc2nc(C(=O)N3CCCC(c4[nH]ncc4-c4ccccc4)C3)cn12 (stereo not given)	?	-4%	?	i	-32%	?	?	?	-2%	8%
COc1ccc(-c2noc(CC3CCN(C(=O)c4ccc(OC)c(OC)c4)CC3)n2)cc1	?	4%	?	i	?	3.5µM*	6.9µM*	6.9µM*	0%	5.4µM*
CC(C)c1ccc(CNC(=O)C2CCN(c3cc(C(F)(F)F)ncn3)CC2)cc1	?	-9%	?	i	-18%	13µM*	24µM*	22µM*	3%	22µM*
Cn1cc(CC(=O)N2CCCc3ncc(C(=O)NCCc4ccccn4)cc32)c2ccccc21	?	3%	?	i	-22%	-6%	.	.	.	.
CCn1c(COc2ccc(C)nc2)nnc1C1CC(N)C1 (stereo not given)	-10%	-5%	-13%	i	3%	0%	.	.	.	.
COc1ccc(C2Cn3nnc(C(=O)N4CCN(C(=O)c5ccc(F)cc5)CC4)c3CO2)cc1 (stereo not given)	?	?	-12%	i	5%	?	22µM*	?	-1%	22µM*
CCOC(=O)[C@H]1[C@@H](O)C(=O)N(C(C)C)C12CCN(C(=O)c1csc(-c3cccs3)n1)CC2	2%	.	?	.	.	.	.	.	.	.
O=C(CCc1nc2ccccc2s1)N1CCCC(c2nc(C3CCOCC3)no2)C1 (stereo not given)	?	4%	-26%	i	-17%	-14%	-10%	2%	-7%	-4%
O=C(c1ccc(Br)cc1)N1CCN(c2cc(-c3ccc(Cl)cc3)[nH]n2)CC1	45µM*	?	40µM*	i	-4%	?	22µM*	24µM*	0%	15µM*
CC1=C(C(=O)OC(C)C)C(c2ccc(C)cc2)CC(=O)N1Cc1cccc(C#N)c1 (stereo not given)	35µM*	-20%	?	i	1%	?	?	?	1%	-2%
CC(C)Cc1cn(CC2CCCN(C(=O)NC3CCCCCC3)C2)nn1 (stereo not given)	?	?	?	i	-26%	10µM*	17µM*	17µM*	1%	12µM*
COc1ccc(NC(=O)Cn2c(SCc3ccc(F)cc3)nc3cccnc32)cc1OC	.	97%	.	.	-19%	.	.	.	.	.
CN(Cc1cncs1)C1CCCc2ccccc21 (stereo not given)	?	-33%[87.6 µM]	?	i	-18%[87.6 µM]	2%[70.6 µM]	.	.	.	.
Cc1noc(C)c1-c1cc2c(c(-c3ccccc3)c1)C(=O)N(C)C2	40µM*	-2%[87.6 µM]	?	i	-13%[87.6 µM]	28µM*	28µM*	18µM*	1%[86.2 µM]	18µM*
O=C(NCC1CC1)c1ccc2nccn2c1	i	37%[87.6 µM]	1%[174 µM]	.	-9%[87.6 µM]	.	.	.	.	.
O=C(NCC(=O)N1CCOCC1)c1ccc(-c2cccc(C(F)(F)F)c2)cc1	?	-27%	?	.	7%[12.5 µM]	.	.	.	.	.
COc1ccccc1Nc1ccnc(N2CCC(NC(C)=O)CC2)n1	?	4%	?	.	3%	.	.	.	.	.
CCNC(=O)N1CCc2nc(-c3ccccc3)[nH]c2C1	-10%	36%	-22%	.	15%	.	.	.	.	.
Cc1ccc(-c2cn3cc(C(=O)NCC4CCCCC4)nc3s2)cc1	-17%	-5%	-22%	.	-2%	.	.	.	.	.
O=C(N1CC(Oc2ccc(-c3nc(-c4ccccc4)no3)cc2)C1)C1(c2ccccc2)CC1	22µM*	-19%	?	i	1%	?	?	22µM*	-12%	22µM*
CN(C)c1ccc(C(=O)N2CCN(c3cc(-c4ccc(Cl)cc4)[nH]n3)CC2)cc1	?	-17%	?	i	-8%	13µM*	22µM*	22µM*	-8%	22µM*
CCOc1ccc(C(=O)N2CCN(c3cc(-c4ccc(Cl)cc4)[nH]n3)CC2)cc1OCC	20µM*	?	22µM*	i	?	2.2µM*	7.7µM*	14µM*	-1%	9.7µM*
Cc1cc(=O)n(CC(=O)Nc2ccc(C)c(F)c2)c(N2CCc3ccccc3C2)n1	8.9µM*	?	?	i	?	16µM*	-17%	-26%	1%	-20%
COc1ccccc1Cn1c(=O)c(C(=O)NCC(F)(F)F)nc2cccnc21	-11%	-6%	-31%	.	3%	.	.	.	.	.
Cc1cccc(N2Cc3c(ncnc3N3CCN(C)CC3)N(C)CC2=O)c1	4%	6%	-3%	.	-10%	.	.	.	.	.
